Experimental data: PubChem BioAssay (NCATS)
Several values for one entry are separate records, joined by “and”; a condition that tells them apart may be missing. Equal entries are not always repeated. Unmarked numbers belong to inactive results. Results filed as inconclusive are left out. Entries that show only a call come without a potency. Activity calls are given as the source filed them. Unless noted, calls come from the whole dose curve; as a rule, active = well fitted curve in the direction sought with a large enough effect; inconclusive = small, poorly fitted or top-dose-only effect, or another doubt; inactive = no such curve, though single readings can be large; an effect the other way counts as inactive or inconclusive.

Legend:
[1] = qHTS for Inhibitors of ATXN expression: Validation of Cytotoxic Assay (AID 588349); details: cytotoxicity counter-screen for ATXN expression inhibitors, cell viability; series mostly up to 57.1 µM
Method in brief: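 Titrated compounds are added to cultured HEK293 cells, which are then held at 37 degrees C for 72 hr; loss of intracellular ATP, measured with CellTiter Glo, indicates toxicity.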

[2] = qHTS for Inhibitors of ATXN expression: Validation (AID 588378); details: cell-based ATXN2 expression reporter assay, luminescence; series mostly up to 57.1 µM; note: nearly all actives have a fitted effect of over 75% in size
Method in brief: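 Compounds were pinned onto attached HEK293 cells carrying an ATXN2-firefly luciferase construct and incubated 24 hrs at 37 degrees C. Each well then received a fluorescent viability reagent followed by luciferase substrate for end-point luminescence.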

[3] = target: DNA dC->dU-editing enzyme APOBEC-3G (Homo sapiens) (UniProt Q9HC16); experiment: qHTS for inhibitors of Vif-A3G interactions: Validation (AID 588379); details: Vif-A3G protein interaction assay; series mostly up to 46.1 µM
Chain of DNA dC->dU-editing enzyme APOBEC-3G (Homo sapiens) (Q9HC16 whole entry, looked up): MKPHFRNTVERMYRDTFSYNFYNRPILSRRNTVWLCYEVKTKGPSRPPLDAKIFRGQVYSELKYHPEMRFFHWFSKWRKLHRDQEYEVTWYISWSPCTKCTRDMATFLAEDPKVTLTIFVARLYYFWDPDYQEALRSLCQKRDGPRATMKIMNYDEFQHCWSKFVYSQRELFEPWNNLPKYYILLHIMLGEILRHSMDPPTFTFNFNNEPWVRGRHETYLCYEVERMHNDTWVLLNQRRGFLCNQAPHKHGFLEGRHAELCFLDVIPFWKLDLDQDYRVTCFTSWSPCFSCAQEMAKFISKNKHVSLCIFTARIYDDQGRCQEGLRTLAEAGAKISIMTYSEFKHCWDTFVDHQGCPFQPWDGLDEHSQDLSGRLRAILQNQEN
Method in brief: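 Yellow fluorescence (Ex 488, Em 500-530) of Vif-coexpressing HeLa A3G-eYFP cells, scanned by Acumen cytometer, reports blocked A3G degradation. Cells plated at 700/well overnight at 37 deg C before compound addition, then a further overnight compound incubation at 37 deg C.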

[4] = target: Androgen receptor (Homo sapiens) (UniProt P10275); experiment: qHTS assay for small molecule agonists of androgen receptor signaling (AID 588515; active = well fitted curve in the direction sought with a large enough effect in the signal ratio, with a control signal flat; the % refers to the signal ratio; note: potency is the fitted concentration of half-maximal effect); details: AR-UAS-bla HEK293, beta-lactamase ratio, agonist 16 h; activation: active compounds read high
Chain of Androgen receptor (Homo sapiens) (P10275 whole entry, looked up): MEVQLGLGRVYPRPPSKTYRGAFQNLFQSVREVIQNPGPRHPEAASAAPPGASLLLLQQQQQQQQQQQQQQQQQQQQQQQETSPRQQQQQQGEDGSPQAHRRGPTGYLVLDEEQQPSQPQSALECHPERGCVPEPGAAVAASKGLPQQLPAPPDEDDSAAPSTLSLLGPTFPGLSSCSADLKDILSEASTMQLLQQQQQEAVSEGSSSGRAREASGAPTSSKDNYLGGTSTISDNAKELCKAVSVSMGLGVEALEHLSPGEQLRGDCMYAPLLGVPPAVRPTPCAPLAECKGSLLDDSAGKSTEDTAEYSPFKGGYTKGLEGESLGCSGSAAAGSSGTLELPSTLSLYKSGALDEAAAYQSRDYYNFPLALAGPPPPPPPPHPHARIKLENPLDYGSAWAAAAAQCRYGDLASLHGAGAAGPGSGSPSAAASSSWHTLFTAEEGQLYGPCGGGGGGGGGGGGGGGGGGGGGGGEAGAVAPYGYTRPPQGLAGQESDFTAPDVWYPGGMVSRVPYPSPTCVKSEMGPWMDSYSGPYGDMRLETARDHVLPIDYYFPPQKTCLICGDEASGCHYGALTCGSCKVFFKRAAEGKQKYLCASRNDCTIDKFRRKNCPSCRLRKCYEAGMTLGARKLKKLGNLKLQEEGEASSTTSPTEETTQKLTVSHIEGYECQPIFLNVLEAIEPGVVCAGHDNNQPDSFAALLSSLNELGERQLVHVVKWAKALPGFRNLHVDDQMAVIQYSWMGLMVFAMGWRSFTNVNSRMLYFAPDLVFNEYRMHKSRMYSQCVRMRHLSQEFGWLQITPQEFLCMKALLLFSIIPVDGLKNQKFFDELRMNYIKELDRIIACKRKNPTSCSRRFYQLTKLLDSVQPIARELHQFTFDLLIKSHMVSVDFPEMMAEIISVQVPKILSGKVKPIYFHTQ
Method in brief: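 Stimulation of an AR-responsive β-lactamase reporter in GripTite HEK293 cells was measured after 16 h compound exposure at 37 °C, via CCF4 fluorescence after 2 h RT. EC50 from Hill fits, normalized to R1881 at 30 nM.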

[5] = target: Androgen receptor (Homo sapiens) (UniProt P10275); experiment: qHTS assay for small molecule antagonists of androgen receptor signaling (AID 588516; active = well fitted curve in the direction sought with a large enough effect in the signal ratio, with a control signal flat, not every such curve was filed as active; the % refers to the signal ratio); details: AR-UAS-bla HEK293, beta-lactamase ratio, antagonist mode, 16 h; series mostly up to 76.8 µM
Method in brief: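 Cells were plated and incubated 5 h, compounds added in titration, then R1881 (10 nM final) as agonist. After 16 h at 37 C, CCF4 substrate was loaded for 2 h at room temperature and fluorescence measured.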

**Q.** Which Potency [1] does the source give for `CN/C(=C\[N+](=O)[O-])NCCSCc1ccc(CN(C)C)o1` here?
**A.** inactive

**Q.** And the Potency [2]?
**A.** inactive

**Q.** And the outcome [3]?
**A.** inactive

**Q.** What does the source list for `CCCCCCCC/C=C\CCCCCCCC(=O)NCc1ccc(O)c(OC)c1`?
**A.** Potency [1]: inactive; Potency [2]: inactive; outcome [3]: inactive

**Q.** For `CCCN1C[C@H](CSC)C[C@@H]2c3cccc4[nH]cc(c34)C[C@H]21`, which Potency [1] is on record?
**A.** inactive

**Q.** And the Potency [2]?
**A.** inactive

**Q.** And the outcome [3]?
**A.** inactive

**Q.** With `CCN1CCC[C@H]1CNC(=O)c1c(O)c(Cl)cc(Cl)c1OC` as the compound, how does the Potency [1] read?
**A.** inactive

**Q.** And the Potency [2]?
**A.** inactive

**Q.** What about the outcome [3] of the same compound?
**A.** inactive

**Q.** Which results are given for `CC1=NS(=O)(=O)c2cc(Cl)ccc2N1`?
**A.** Potency [1]: inactive; Potency [2]: inactive; outcome [3]: inactive

**Q.** For `Cc1ccc(/C(=C\CN2CCCC2)c2ccccn2)cc1`, which Potency [1] is on record?
**A.** inactive

**Q.** What about the Potency [2] of the same compound?
**A.** inactive

**Q.** Which Potency [1] does the source give for `Cc1scc2c1N(C(=O)CN1CCN(C)CC1)c1ccccc1NC2=O` here?
**A.** inactive

**Q.** And the Potency [2]?
**A.** inactive

**Q.** And the outcome [3]?
**A.** inactive

**Q.** Which results are given for `c1cnc(N2CCN(Cc3ccc4c(c3)OCO4)CC2)nc1`?
**A.** Potency [1]: inactive; Potency [2]: inactive; outcome [3]: inactive

**Q.** Which Potency [1] does the source give for `CN1CCN(CC(=O)N2c3ccccc3C(=O)Nc3cccnc32)CC1` here?
**A.** inactive

**Q.** What about the Potency [2] of the same compound?
**A.** inactive

**Q.** And the outcome [3]?
**A.** inactive

**Q.** What does the source list for `CCCN(CCC)CCc1cccc2c1CC(=O)N2`?
**A.** Potency [1]: inactive; Potency [2]: inactive

**Q.** With `O=C1CC2(CCCC2)CC(=O)N1CCCCN1CCN(c2ncccn2)CC1` as the compound, how does the Potency [1] read?
**A.** inactive

**Q.** And the Potency [2]?
**A.** inactive

**Q.** And the outcome [3]?
**A.** inactive

**Q.** With `Cc1nc2c([nH]1)c(=O)n(C)c(=O)n2Cc1ccco1` as the compound, how does the Potency [1] read?
**A.** inactive

**Q.** What about the Potency [2] of the same compound?
**A.** inactive

**Q.** Which Potency [1] does the source give for `CCCOc1ccccc1-c1nc2n[nH]nc2c(=O)[nH]1` here?
**A.** inactive

**Q.** And the Potency [2]?
**A.** inactive

**Q.** What about the outcome [3] of the same compound?
**A.** inactive

**Q.** With `CCn1nc(C(=O)O)c(=O)c2cc3c(cc21)OCO3` as the compound, how does the Potency [1] read?
**A.** inactive

**Q.** What about the Potency [2] of the same compound?
**A.** inactive

**Q.** What about the outcome [3] of the same compound?
**A.** inactive

**Q.** With `CN(C)C(=O)Oc1cccc([N+](C)(C)C)c1` as the compound, how does the Potency [1] read?
**A.** inactive

**Q.** What about the Potency [2] of the same compound?
**A.** inactive

**Q.** Which Potency [1] does the source give for `NC(Cc1ccc(Cl)cc1)C(=O)O` (stereo unspecified) here?
**A.** inactive

**Q.** And the Potency [2]?
**A.** inactive

**Q.** For `Nc1nc(N)c2nc(-c3ccccc3)c(N)nc2n1`, which Potency [4] is on record?
**A.** 44.7 µM (active)

**Q.** Which results are given for `CCCCOCCOCCOCc1cc2c(cc1CCC)OCO2`?
**A.** activation [4]: 19.3% and -3.12%; outcome [5]: inactive
